M1 PAM parental: nonselective calcium activators in parental CHO-K1 cells, primary screen, counter-screen for M1 PAM project, cell-based, Fluo-8 calcium fluorescence, full deck, 1536-well | activation, % at 3 µM | ATP EC20; 0% at ATP EC20, 100% at ATP max | 360,000 compounds, 0.02% hits | AID 602247, 2012;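 active = activation above the run cutoff, the mean activation of all test compounds plus 3 SD, cut at about 40% in these data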;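 note: peak over basal fluorescence ratio in a 140 s read after ATP addition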
CHRM1 PAM: human M1 muscarinic receptor positive allosteric modulators, primary screen, CHO-K1 cells, Fluo-8 calcium fluorescence, 1536-well | activation, % at 3 µM | 360,000 compounds, 0.088% hits | Muscarinic acetylcholine receptor M1 (Homo sapiens), P11229 | CHO-K1 hM1, ACh EC20; 0% = ACh EC20, 100% = maximal ACh; in the data active = activation above about 19%, passing the limit was not always enough
Target sequence (P11229 whole entry, looked up): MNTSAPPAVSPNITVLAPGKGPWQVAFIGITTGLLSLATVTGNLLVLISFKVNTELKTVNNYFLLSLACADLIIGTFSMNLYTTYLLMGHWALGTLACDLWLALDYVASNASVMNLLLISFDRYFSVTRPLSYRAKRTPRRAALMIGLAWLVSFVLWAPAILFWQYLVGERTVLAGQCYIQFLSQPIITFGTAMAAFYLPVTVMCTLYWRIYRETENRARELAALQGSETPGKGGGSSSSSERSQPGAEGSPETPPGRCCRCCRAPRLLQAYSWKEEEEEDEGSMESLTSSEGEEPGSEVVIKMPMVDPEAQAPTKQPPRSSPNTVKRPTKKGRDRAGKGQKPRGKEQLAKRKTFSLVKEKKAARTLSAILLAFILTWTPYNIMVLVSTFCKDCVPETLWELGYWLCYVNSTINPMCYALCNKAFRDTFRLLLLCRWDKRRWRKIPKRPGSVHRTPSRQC
CHRM1 antagonist: human M1 muscarinic receptor antagonists, primary screen, CHO-K1 cells, Fluo-8 calcium fluorescence, 1536-well; Muscarinic acetylcholine receptor M1 (Homo sapiens), P11229; CHO-K1 hM1, ACh EC80 antagonist; inhibition, % at 3 µM; 360,000 compounds, 1.3% hits; AID 588852, 2011;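 active = percent inhibition above its own plate's cutoff, namely the mean of that plate's compound wells plus 3 SD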;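 note: peak over basal fluorescence ratio during 140 s after agonist addition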
CHO-K1 Ca antag: counter-screen for M1 antagonists: effect in parental CHO-K1 cells; ATP-induced calcium, Fluo-8 fluorescence; inhibition, % at 3 µM; 360,000 compounds, 0.6% hits; AID 602250;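 active = inhibition above a per-plate cutoff, the plate's mean sample inhibition plus 3 SD, cut at about 24% in these data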
M1 ag parental: counter-screen for M1 agonists: effect in parental CHO-K1 cells. activation, % at 3 µM. Fluo-8 calcium fluorescence; scaled to maximal ATP response, vehicle zero. 360,000 compounds, 0.48% hits. AID 602248, 2012; in the data active = activation above about 15%;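 note: untransfected CHO-K1 host cells lacking M1 receptor as counterscreen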
CHRM1 agonist: human M1 muscarinic receptor agonists, primary screen, Fluo-8 calcium fluorescence, CHO-K1 cells, HTS | 360,000 compounds, 0.33% hits | Muscarinic acetylcholine receptor M1 (Homo sapiens), P11229 | AID 588814, 2011 | activation, % at 3 µM | CHO-K1 hM1, agonist mode; 0% DMSO, 100% acetylcholine EC100;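 active = activation above the run's mean compound activation plus 3 SD, cut at about 16% in these data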;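 note: peak over basal fluorescence ratio within a 140 s kinetic read after compound addition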
Hits are given with their value; – = inactive; · = no result shown. Only some compounds are listed: those with a hit (about 2.3% of all), similar ones and a draw of the others.

SMILES | M1 PAM parental | CHRM1 PAM | CHRM1 antagonist | CHO-K1 Ca antag | M1 ag parental | CHRM1 agonist
Cc1ccc(S(=O)(=O)NC2=NCN(C3CCN(Cc4ccccc4)CC3)CN2)cc1 | – | – | 29 | – | – | –
COc1ccc(-c2c[n+]3c(n2-c2ccc(C)cc2)CCCCC3)cc1 | – | – | – | – | – | –
Cc1ccc2nc(N(CCCN(C)C)C(=O)c3ccco3)sc2c1 | – | – | – | – | – | –
COc1ccccc1/C=C/C=NC1C(=O)N(c2ccccc2)[N+](C)=C1C (centres undefined) | – | – | – | – | – | –
Cc1ccc(CC(=O)Nc2ccccc2-c2ccccc2)cc1C | – | – | – | 25 | – | –
CC(C)CC(c1nnnn1Cc1cccs1)N1CCN(c2nc3ccccc3s2)CC1 (centres undefined) | – | – | – | – | – | –
CCCc1cc(NCc2ccccn2)n2c(nc3ccccc32)c1C#N | – | – | – | – | 15.1 | –
COc1cccc(N=Nc2ccc3cccnc3c2O)c1 | – | – | 31 | – | 38 | 30
O=C(c1ccc2ccccc2c1)c1cccc(F)c1C(=O)O | – | – | – | – | – | –
COc1cccc(-c2cnc(C(O)c3ccc(Cl)c(Cl)c3)[nH]2)c1 (centres undefined) | – | – | – | – | – | –
Cc1nn(-c2ccc(N3CCOCC3)nn2)c(C)c1CCC(=O)Nc1ccc(F)cc1 | – | – | – | – | – | –
CC1Cc2ccccc2N1S(=O)(=O)c1cccc(C(=O)N2Cc3ccccc3CC2C(N)=O)c1 (centres undefined) | – | – | – | – | – | –
COc1cccc(N(C(=O)c2snc(C(N)=O)c2N)C(C(=O)NCC2CCCO2)c2ccc(F)cc2)c1 (centres undefined) | – | – | – | – | – | –
O=C(NCc1ccncc1)c1cccc(Cn2cc(Br)cn2)c1 | – | – | 96.8 | – | – | –
O=[N+]([O-])c1ccc(CSc2nc3ccccc3o2)cc1 | – | – | – | – | – | –
Cc1ccc2c(c1)nnn2C1CCN(CC(=O)N(c2ccccc2)c2ccccc2)CC1 | – | – | 34 | – | – | –
CC(Sc1ccc(Cl)cc1)C(=O)N(C)CC(=O)Nc1ccc(N2CCOCC2)cc1 (centres undefined) | – | – | 18 | – | – | –
Cn1c(SCC(=O)NCC2COc3ccccc3O2)nnc1C(F)(F)F (centres undefined) | – | – | – | – | – | –
O=Nc1c(O)n(Cc2cccc(Cl)c2)c2ccccc12 | – | 26 | – | – | – | 20
CCN(CC(=O)Nc1ccc(OC)cc1)C(=O)c1ccc(NS(=O)(=O)c2ccc(C(C)=O)cc2)cc1 | – | – | – | – | – | –
Cc1cc(N2CCN(c3ccccn3)CC2)n2c(nc3ccccc32)c1C#N | – | – | – | 29.3 | – | –
COc1ccccc1C1c2[nH]c3ccccc3c2CCN1Cc1cnc(C)s1 (centres undefined) | – | – | – | – | – | –
COc1ccc(Cc2nnc(SCC(=O)c3c(N)n(C4CC4)c(=O)[nH]c3=O)o2)cc1 | – | – | – | – | – | –
COC(=O)c1ccc(CN2CCC(CO)(Cc3ccccc3Cl)CC2)cc1 | – | – | 52 | – | – | 19
Cc1ccc(S(=O)(=O)N2[C@@H](c3ccc(C(C)(C)C)cc3)C(C(=O)O)=CC[C@H]2c2cccs2)cc1 | – | – | – | 34 | – | –
SMILES | M1 PAM parental | CHRM1 PAM | CHRM1 antagonist | CHO-K1 Ca antag | M1 ag parental | CHRM1 agonist
COc1ccc(N(CC(=O)Nc2ccc(OC)cc2OC)S(=O)(=O)c2ccccc2)cc1 | – | – | – | – | – | –
CNC(=O)CSc1nnc(-c2ccco2)n1-c1ccccc1OC | – | 24.6 | – | – | – | –
CC(=O)O/N=C1\C(=O)N(Cc2ccc(C)cc2)c2ccccc21 | – | – | – | – | – | 24
Fc1ccccc1CN1CCCN(C(=S)Nc2cccc(Cl)c2)C1 | – | – | 29 | – | – | –
CC1(c2ccc(OC(F)F)cc2)NC(=O)N(CC(=O)NC2CCCCC2)C1=O (centres undefined) | – | – | – | – | – | –
C[C@H](O)[C@@H]1C(=O)N2CCc3ccc(-c4ccccc4)cc3[C@@H]2C[C@@H]1N(C)C(=O)NC1CCCCC1 | – | – | 41.8 | – | – | –
COC(=O)[C@]12CCCCC=C1N(CCC1=CCCCC1)C(=O)[C@H](CC(=O)NCCc1ccccc1OC)C2 | – | · | · | – | – | ·
Cc1cc(C)c2oc(C(=O)N3CCN(Cc4ccccc4)CC3)cc(=O)c2c1 | – | – | – | – | – | –
CCOc1ccc(-n2c(-c3ccc(Br)cc3)c[n+]3c2CCCCC3)cc1 | – | – | 30 | – | – | –
CN(C)S(=O)(=O)c1cc(NC(=O)c2ccc(-n3ccnc3)c([N+](=O)[O-])c2)ccc1Cl | – | – | 26 | – | – | –
COc1ccc(CNC(C)CCc2ccccc2)cc1 (centres undefined) | – | – | – | – | – | –
Cc1ccc(S(=O)(=O)N(C)CC(=O)NNC(=O)CCNS(=O)(=O)c2cccc(C)c2)cc1 | – | – | – | – | – | –
CC1CN(C(=O)c2ccc(S(=O)(=O)Nc3cccc(C(F)(F)F)c3)cc2)CC(C)O1 (centres undefined) | – | – | – | – | 21 | 25
COC(=O)[C@H](Cc1ccccc1)NC(=O)/C=C/[C@H]1O[C@@H](n2ccc(=O)[nH]c2=O)[C@H](O)[C@@H]1O | – | – | – | – | – | –
O=[N+]([O-])c1ccc(NC(=S)NCCc2ccc(Cl)cc2)cc1 | – | – | 34.5 | – | – | –
Cn1c(=O)c(C(=O)NNC(=O)c2ccccc2Br)c(O)c2ccccc21 | – | – | – | – | – | –
COc1ccc(CCNC(=O)c2sc3ccccc3c2Cl)cc1OC | – | – | – | – | – | –
NC(=O)CSc1nnnn1CC(CC(=O)O)c1ccccc1 (centres undefined) | – | – | – | 25 | – | –
O=c1c2ccccc2c(/C=N/c2n[nH]c(CCCO)n2)c(O)n1-c1ccccc1Cl | – | – | – | – | – | –
COc1ccc(C2c3cc(OC)c(OC)cc3CCN2C(=O)c2ccccc2)cc1OC (centres undefined) | – | – | – | – | – | –

High-throughput results: PubChem BioAssay, The Scripps Research Institute Molecular Screening Center
